Assay [1] has as its system TRPC4 beta (transient receptor potential cation channel C4), mouse. In words: activators of mouse TRPC4 channel, confirmation, cell-based, Fluo4 calcium, HEK293 TRPC4beta/mu-opioid, duplicates, 10 µM (AID 2426;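 active = fluorescence ratio normalized to control raised more than 50% in primary screen plus both repeat runs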). The note with it: Fluo4 calcium fluorescence, at 10 µM; stronger effect = higher value.
Assay [2] has as its system transient receptor potential cation channel C4 beta (TRPC4), mouse. The experiment in a line: activators of mouse TRPC4 channel, confirmation, cell-based, second round, Fluo4, HEK293 TRPC4beta/mu-opioid, 1 µM (AID 2461;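 active = primary screen active and over 50% activation in each of two duplicate runs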). The note with it: Fluo4 calcium fluorescence, at 1 µM; stronger effect = higher value.
Assay [3] has as its system TRPC4 (transient receptor potential cation channel C4 beta), mouse. In words: positive allosteric modulators of mouse TRPC4, confirmation, cell-based, second round, Fluo-4, HEK293 TRPC4beta/mu-opioid, 1 µM (AID 2554;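 active = primary screen hit whose fluorescence ratio, in both repeats, exceeds the weak agonist control mean by 3 SD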). The note with it: DAMGO EC20, Fluo-4 calcium flux, at 1 µM; stronger effect = higher value. On the technique in general: Calcium assays in cells follow changes in intracellular calcium, usually with a dye or a luminescent sensor.

Assay [4] concerns TRPC4 beta (transient receptor potential cation channel C4), mouse. In words: positive allosteric modulators of mouse TRPC4, confirmation, cell-based, Fluo-4, HEK293 TRPC4beta/mu-opioid (AID 2555). The note with it: DAMGO EC20, Fluo-4 calcium flux, at 10 µM; stronger effect = higher value.
Assay [5] addresses Short transient receptor potential channel 4 (Mus musculus) (UniProt Q9QUQ5). The experiment in a line: inhibitors of mouse TRPC4 channel, confirmation, cell-based, Fluo4, HEK293 TRPC4beta/mu-opioid (AID 2636;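 active = calcium signal cut by more than 3 SD below the full-agonist control yet still positive, in both repeats and the earlier primary screen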). The note with it: DAMGO, Fluo4 calcium flux, at 10 µM; stronger effect = higher value.
For assay [6] the target is unchanged. In words: inhibitors of mouse TRPC4 channel, confirmation, cell-based, second round, Fluo4, HEK293 TRPC4beta/mu-opioid, 1 µM (AID 2637;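 active = calcium signal ratio cut to more than 3 SD under the fully stimulated control mean yet still positive, in both repeats and the primary screen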;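 as to inhibition: percent of integrated ratio relative to wells lacking test compound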). The note with it: Fluo4 calcium flux, DAMGO, at 1 µM; stronger effect = higher value.
For assay [7] the target is unchanged. In words: mouse TRPC4 channel activators, dose response, cell-based, HEK293 TRPC4/mu-opioid, Fluo-4 calcium (AID 434937;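 active = primary screen activator hit with a dose response curve and TRPC4 channel activation at any tested dose; inactive = no activation, no dose response, or not a primary hit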).
For assay [8] the target is unchanged. In words: TRPC4 positive allosteric modulators, dose response, cell-based, HEK293 TRPC4/mu-opioid, Fluo-4 calcium, EC20 DAMGO (AID 434941;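 active = earlier screen potentiator hit that boosts the TRPC4 ion channel at some dose, with a dose response; inactive = no potentiation, no dose response, or not a prior hit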;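 also: calcium entry triggered by an EC20 dose of DAMGO at the co-expressed mu-opioid receptor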).
Assay [9] addresses Short transient receptor potential channel 6 (Mus musculus) (UniProt Q61143). The experiment in a line: inhibition of mouse TRPC6 channel, confirmation, selectivity assay for TRPC4 inhibitor project, cell-based, HEK293, membrane potential dye, duplicate (AID 434948;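 active = active in primary screen and both duplicates, each dropping signal beyond three positive-control SD with fluorescence still positive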). The note with it: HEK293 TRPC6, membrane potential dye fluorescence, at 10 µM, stimulated with maximal-effect acetylcholine; stronger effect = higher value.

Assay [10] shares this target. The experiment in a line: activation of mouse TRPC6 channel, confirmation, selectivity assay for TRPC4 activator project, cell-based, HEK293, membrane potential dye, duplicate (AID 434950;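 active = membrane potential signal rise above negative control mean plus 3 SD in both duplicates, also active in the earlier TRPC4 screen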;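 as to activation: 0% = buffer only wells and 100% = acetylcholine maximal-effect wells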). The note with it: HEK293 TRPC6, membrane potential fluorescence, at 10 µM; stronger effect = higher value.
Assay [11] has the same target. The experiment in a line: TRPC6 potentiation by TRPC4 potentiator hits, confirmation, selectivity assay for TRPC4 potentiator project, HEK293 cells, membrane potential dye, duplicate (AID 434952;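 active = compound raising the membrane signal above positive-control mean plus 3 SD in both repeats, and a primary screen hit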). The note with it: HEK293 TRPC6, membrane potential dye fluorescence, at 10 µM, maximal acetylcholine added after compound; stronger effect = higher value.
Assay [12] has as its target Short transient receptor potential channel 4 (Mus musculus) (UniProt Q9QUQ5). The experiment in a line: calcium flux activators in TRPC4/5HT1a cells, counter-screen for TRPC4 activator project, cell-based, second counter screen, HEK293 TRPC4/5HT1a, Fluo-4 (AID 434977;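 active = calcium signal rise above buffer-control mean plus 5 SD in both duplicates, and also a hit in the primary screen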). The note with it: Fluo-4 calcium flux, at 10 µM; stronger effect = higher value.
Assay [13] is described as follows: calcium flux inhibitors in TRPC4/5HT1a cells, confirmation, counter-screen for TRPC4 inhibitor project, cell-based, second counter screen, HEK293 TRPC4/5HT1a, Fluo-4 (AID 434978;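 active = primary screen active whose calcium signal fell more than 3 SD beyond the full-serotonin control mean in both duplicate plates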;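 as to outcome: serotonin given first at submaximal then at maximal dose after compound preincubation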). The note with it: Fluo-4 calcium flux, at 10 µM, serotonin added to trigger calcium flux; stronger effect = higher value.
Assay [14] deals with TRPC4 (mouse), co-expressed with 5HT1a in HEK293. The experiment in a line: calcium flux potentiators in TRPC4/5HT1a cells, confirmation, counter-screen for TRPC4 potentiator project, cell-based, second counter screen, HEK293 TRPC4/5HT1a, Fluo-4 (AID 434979;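 active = signal rise over 3 SD above mean of control wells given weak agonist, in both repeats and first screen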). The note with it: Fluo-4 calcium flux, at 10 µM, serotonin added at its EC20 dose; stronger effect = higher value.
Assay [15] is described as follows: calcium flux activation in mu-opioid HEK293 cells, confirmation, counter-screen for TRPC4 activator project, cell-based, HEK293 mu-opioid receptor line (AID 449723;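 active = hit in primary screen, with calcium signal over 5 SD above buffer well mean in both duplicates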;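 also: counter screen cells carry the mu-opioid receptor alone and lack TRPC4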). The note with it: Fluo-4 calcium fluorescence, at 10 µM; stronger effect = higher value.
Assay [16] can be described thus: calcium flux enhancement in mu-opioid HEK293 cells, confirmation, counter-screen for TRPC4 allosteric potentiator project, cell-based, HEK293 mu-opioid receptor line (AID 449724;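 active = calcium signal rise more than 3 SD above the low-dose agonist control mean, in both duplicate plates and the primary screen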;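 also: HEK293 cells carrying mu-opioid receptor only with no TRPC4 channel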). The note with it: Fluo-4 calcium flux, at 10 µM, compound added before EC20 DAMGO stimulus; stronger effect = higher value.

Structures are written as SMILES. For part of these data: Entries with a potency or affinity are not part of this list. The source made the active and inactive calls.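 The calls were made as follows, unless noted: active = primary screen hit whose calcium fluorescence ratio, in both repeats, exceeds the weak agonist control mean by 3 SD; inactive = the rest.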

Chain of Short transient receptor potential channel 6 (Mus musculus) (Q61143 whole entry, looked up): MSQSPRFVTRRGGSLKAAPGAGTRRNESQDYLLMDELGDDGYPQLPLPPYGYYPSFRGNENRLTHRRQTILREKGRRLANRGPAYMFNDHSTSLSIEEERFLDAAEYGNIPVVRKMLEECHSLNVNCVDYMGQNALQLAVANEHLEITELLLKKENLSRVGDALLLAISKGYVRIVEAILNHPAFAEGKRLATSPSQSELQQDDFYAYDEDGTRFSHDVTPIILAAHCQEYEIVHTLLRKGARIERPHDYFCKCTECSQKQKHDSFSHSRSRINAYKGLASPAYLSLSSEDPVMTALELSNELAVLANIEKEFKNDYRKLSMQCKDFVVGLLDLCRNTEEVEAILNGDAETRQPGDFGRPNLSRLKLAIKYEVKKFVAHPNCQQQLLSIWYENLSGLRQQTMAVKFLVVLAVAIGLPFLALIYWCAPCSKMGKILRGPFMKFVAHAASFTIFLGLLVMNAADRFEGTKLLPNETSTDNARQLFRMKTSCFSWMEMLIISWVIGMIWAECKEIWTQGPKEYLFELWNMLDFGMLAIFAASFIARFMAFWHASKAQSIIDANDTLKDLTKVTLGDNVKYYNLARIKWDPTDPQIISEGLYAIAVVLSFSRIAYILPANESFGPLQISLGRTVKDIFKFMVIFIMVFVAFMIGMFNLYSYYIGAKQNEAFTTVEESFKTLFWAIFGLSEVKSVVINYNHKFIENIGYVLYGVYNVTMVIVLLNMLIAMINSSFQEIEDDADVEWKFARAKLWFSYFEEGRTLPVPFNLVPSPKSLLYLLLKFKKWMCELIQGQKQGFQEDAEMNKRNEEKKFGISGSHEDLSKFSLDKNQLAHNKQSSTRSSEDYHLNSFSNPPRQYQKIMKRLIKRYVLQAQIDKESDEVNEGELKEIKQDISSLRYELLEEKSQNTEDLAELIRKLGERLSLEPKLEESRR
Chain of Short transient receptor potential channel 4 (Mus musculus) (Q9QUQ5 whole entry, looked up): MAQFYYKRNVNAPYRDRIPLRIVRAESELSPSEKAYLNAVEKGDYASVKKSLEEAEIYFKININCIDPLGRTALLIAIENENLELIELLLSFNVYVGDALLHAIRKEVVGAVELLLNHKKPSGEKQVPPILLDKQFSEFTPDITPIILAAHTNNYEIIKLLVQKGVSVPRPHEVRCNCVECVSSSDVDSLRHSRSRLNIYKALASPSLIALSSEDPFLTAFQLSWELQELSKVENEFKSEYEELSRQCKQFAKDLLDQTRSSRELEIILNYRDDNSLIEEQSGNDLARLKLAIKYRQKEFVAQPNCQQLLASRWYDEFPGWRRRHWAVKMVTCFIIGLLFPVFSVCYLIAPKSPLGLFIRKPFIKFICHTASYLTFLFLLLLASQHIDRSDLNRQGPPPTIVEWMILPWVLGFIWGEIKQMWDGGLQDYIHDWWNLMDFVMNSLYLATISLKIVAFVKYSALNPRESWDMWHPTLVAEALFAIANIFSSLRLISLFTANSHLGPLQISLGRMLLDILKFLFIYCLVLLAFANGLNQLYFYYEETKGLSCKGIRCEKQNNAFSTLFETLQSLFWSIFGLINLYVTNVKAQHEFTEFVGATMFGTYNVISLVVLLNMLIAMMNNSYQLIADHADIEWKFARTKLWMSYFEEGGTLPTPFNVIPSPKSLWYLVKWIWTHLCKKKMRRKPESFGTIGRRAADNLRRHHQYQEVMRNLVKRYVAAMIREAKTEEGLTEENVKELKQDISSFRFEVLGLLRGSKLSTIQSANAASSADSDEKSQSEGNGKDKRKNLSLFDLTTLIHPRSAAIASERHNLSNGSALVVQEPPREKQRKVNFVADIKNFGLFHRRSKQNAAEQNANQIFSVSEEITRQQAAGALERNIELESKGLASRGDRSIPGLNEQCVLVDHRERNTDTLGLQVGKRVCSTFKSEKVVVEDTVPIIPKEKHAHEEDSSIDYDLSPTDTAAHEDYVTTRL

The inhibition is the percentage by which the read-out fell short of the control. As to `C=CCNc1nc(N2CCCC2)nc2ccccc12`, the result in assay [1], in assay [2], in [3], in assay [4], in assay [7] and in [8] was inactive. The outcome in [10], in assay [11], in [12], in [14], in [15] and in [16] was inactive. Moreover, the inhibition is 98% (active) in [5], 74% (active) in assay [6], 37.5% (active) in assay [9] and 19.9% (active) in assay [13].

`CCc1c(C(=O)N2CCCN(C)CC2)csc1C`: the result in assay [1], in assay [2], in assay [3], in assay [4], in [7] and in [8] was inactive. For the same molecule, the molecule was called inactive in assay [9], in assay [10], in [11], in assay [12], in assay [13] and in [14]. Also, the result in [15] and in [16] was inactive. Besides, the inhibition is 63% (active) in [5] and 44% (active) in [6].

As to `Cc1cc(C)c(S(=O)(=O)c2ccccc2C)c(OCC(C)(C)C)n1`, the outcome in assay [1], in assay [2], in assay [3], in assay [4], in assay [7] and in assay [8] was inactive. In addition, the outcome in assay [9], in [10], in assay [11], in [12], in assay [14] and in assay [15] was inactive. The outcome in assay [16] was inactive. In addition, the inhibition was 91% (active) in [5], 43% (active) in assay [6] and 15.5% (active) in assay [13].

`Cc1ccc(C)c2nc3sc(C(=O)O)cc3cc12`: the outcome in assay [1], in assay [2], in assay [3], in assay [4], in assay [6] and in assay [7] was inactive. Further, the result in [8], in [9], in assay [10], in [11], in assay [12] and in assay [14] was inactive. Moreover, the outcome in assay [15] and in assay [16] was inactive. Further, the inhibition in [5] was 83% (active); in assay [13], 30.9% (active).

Regarding `c1ccc2c(c1)nnn2-c1ncnc2sc3c(c12)CCCC3`, the outcome in assay [1], in assay [2], in [3], in [4], in [6] and in assay [7] was inactive. The outcome in assay [8], in [9], in assay [10], in [11], in [12] and in [14] was inactive. Besides, the outcome in assay [15] and in [16] was inactive. Also, the inhibition is 71% (active) in assay [5] and 21.8% (active) in [13].

Turning to `c1ccc(Cn2c(NCc3ccco3)nc3ccccc32)cc1`, the outcome in [1], in [2], in assay [3], in [4], in [7] and in assay [8] was inactive. The call in assay [9], in assay [10], in assay [11], in assay [12], in assay [14] and in assay [15] was inactive. Besides, the outcome in assay [16] was inactive. Besides, the inhibition in assay [5] is 95% (active); in assay [6], 75% (active); in [13], 25.2% (active).

Consider `Cc1ccc(-n2nc(-c3cccs3)cc2C(=O)NCC2CCCO2)c(C)c1` (stereo not given), for which the outcome in assay [1], in [2], in [3], in assay [4], in assay [6] and in assay [7] was inactive. In addition, the result in assay [8], in assay [9], in assay [11], in assay [12], in [13] and in assay [14] was inactive. For the same molecule, the outcome in assay [15] and in assay [16] was inactive. For the same molecule, the inhibition in [5] is 79% (active). The activation in assay [10] is 32% (active).

Regarding `CC(C)c1nc(CNC(=O)CC2C(=O)NCCN2Cc2ccc(F)cc2Cl)cs1` (stereo not given), the outcome in assay [1], in assay [2], in assay [3], in assay [4], in assay [6] and in assay [7] was inactive. In addition, the result in assay [8], in [9], in assay [10], in [11], in assay [12] and in [13] was inactive. The result in assay [14], in assay [15] and in [16] was inactive. Moreover, in assay [5], the inhibition was 92% (active).

Take `Cc1ccc(S(=O)(=O)c2cnc(-c3ccccc3)nc2N2CCN(C)CC2)cc1`: the outcome in [1], in [2], in [3], in assay [4], in assay [6] and in assay [7] was inactive. Besides, the result in [8], in assay [9], in assay [10], in assay [11], in assay [12] and in [13] was inactive. The result in [14], in assay [15] and in assay [16] was inactive. Further, in [5], the inhibition was 64% (active).

Consider `Cc1ccc(-c2[nH]c3ccccc3c2SCCN)cc1`, for which the result in [1], in assay [2], in assay [3], in assay [4], in [5] and in assay [6] was inactive. For the same molecule, the result in assay [7], in [8], in assay [10], in assay [11], in assay [12] and in [13] was inactive. In addition, the outcome in assay [14], in [15] and in assay [16] was inactive. Besides, the inhibition in assay [9] is 34.5% (active).

`Cc1c(CCOC(=O)c2cccc([N+](=O)[O-])c2)sc[n+]1CC(=O)c1ccccc1`: the outcome in assay [1], in assay [2], in [3], in assay [4], in assay [6] and in assay [7] was inactive. For the same molecule, the outcome in assay [8], in [9], in assay [10], in assay [11], in assay [12] and in [14] was inactive. In addition, the result in assay [15] and in assay [16] was inactive. Also, the values for the inhibition in assay [5] and in [13] were 88% (active) and 28.9% (active), respectively.

In the case of `Oc1ccccc1Nc1nc(NCc2ccco2)c2ccccc2n1`, the result in assay [1], in [2], in assay [3], in assay [4], in [6] and in assay [7] was inactive. In addition, the outcome in [8], in assay [10], in [11], in assay [12], in assay [14] and in assay [15] was inactive. Moreover, the result in [16] was inactive. For the same molecule, the results for the inhibition in assay [5], in assay [9] and in assay [13] were 88% (active), 34.5% (active) and 39.1% (active), respectively.

For `CCCN1CN(Cc2ccco2)c2nc3ccccc3n2C1`, the result in assay [1], in assay [2], in assay [3], in assay [4], in assay [7] and in [8] was inactive. The outcome in assay [9], in [10], in [11], in assay [12], in assay [14] and in [15] was inactive. In assay [16], the result was inactive. Also, the inhibition in [5] is 96% (active); in [6] it was 53% (active); in assay [13], 25% (active).

As for `CCCCN=C(Nc1ccc(Cl)cc1)c1cccnc1`, the outcome in assay [1], in [2], in assay [3], in assay [4], in assay [7] and in assay [8] was inactive. The molecule was classed as inactive in assay [9], in [10], in [11], in assay [12], in [13] and in assay [14]. For the same molecule, the outcome in assay [15] and in [16] was inactive. In addition, the inhibition in assay [5] is 82% (active); in [6], 54% (active).

As for `CN(C)c1ccc(NC(=O)CN2C3CCCC2CC(NC(=O)c2ccccc2)C3)cc1` (stereo not given), the outcome in [1], in [2], in assay [3], in [4], in assay [6] and in assay [7] was inactive. Also, the result in [8], in [9], in assay [10], in [11], in assay [12] and in assay [13] was inactive. In addition, the result in [14], in [15] and in assay [16] was inactive. Also, the inhibition in assay [5] was 71% (active).

For the origin of these results see PubChem BioAssay.
